Sampled rows, rich in hits. Any-hit rate of the full collection: about 2.4%.
APOBEC3A inh – blocks human APOBEC3A ssDNA deamination. P31941. 330,000 tested, 0.41% active. AID 493011. recombinant A3A, FAM/TAMRA ssDNA deamination fluorescence. inhibition, % at 20 µM;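 active means at least 40% inhibition at 20 µM here, with at most 30% in a related deaminase screen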;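 further: plate controls were A3A with DMSO for no effect and wells lacking A3A enzyme for full effect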
NRP1-CendR mod – modulators of CendR peptide binding to human neuropilin-1; FAM-RPARPAR peptide binding to NRP-1, fluorescence polarization; inhibition, % at 25 µM; 360,000 tested, 0.85% active; AID 602438;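 active means inhibition or corrected inhibition above about 18%, plus a signal ratio from 0.5 to 1.5, limit read from the data, passing the limit was not always enough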
APOBEC3G inh – inhibitors of human APOBEC3G DNA deaminase | Q9HC16 | recombinant A3G, ssDNA deamination FAM/TAMRA fluorescence | inhibition, % at 20 µM | 330,000 tested, 0.28% active | AID 493012;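 active means inhibition of at least 40% at 20 µM, with no more than 30% in the related APOBEC3A deaminase screen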;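 further: plate controls were DMSO wells with A3G for no effect and wells lacking A3G enzyme for full effect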
ADAM10 inh – inhibitors of human ADAM10; O14672; recombinant ADAM10, EDANS/DABCYL FRET peptide cleavage, 3 h; inhibition, % at 7 µM; 370,000 tested, 0.62% active; AID 720582;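 active means inhibition above a per-campaign cutoff equal to the mean of compounds falling between control-based bounds plus 3 SD, cut at about 20% in these data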;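 further: 0% = DMSO wells while the 100% control is not disclosed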
ADAM17 inh – inhibitors of human ADAM17; AID 720648; 370,000 tested, 0.83% active; P78536; inhibition, % at 6.95 µM; recombinant ADAM17, EDANS/DABCYL FRET peptide cleavage;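 active means inhibition above the mean of compounds lying between control limits plus 3 SD, set per campaign, cut at about 8.5% in these data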;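 further: 0% = DMSO-only wells as the low control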
Active calls of the source: *; x = no result given.

SMILES | APOBEC3A inh | NRP1-CendR mod | APOBEC3G inh | ADAM10 inh | ADAM17 inh
N#CCSc1nnc(CNc2ccc(F)cc2)o1 | -5 | 3 | -5 | 12 | 4
COc1ccc(-c2ccccc2C2Cc3nnccc3CN2)cc1 (stereo not given) | x | x | x | 4 | -1
CC1=CC(C)(C)N(C(=O)c2ccccc2)c2ccccc21 | -3 | -1 | -4 | 7 | 2
CCOC(=O)N1CCC(NC(=O)CS(=O)(=O)Cc2nc(-c3cccc(OC)c3)oc2C)CC1 | 0 | -1 | -4 | -1 | 0
O=C(NCCOC(=O)c1ccccc1)c1ccccc1 | -5 | 22* | -7 | -15 | -7
CC1(C)CC(=O)c2cnc(N3CCc4ccccc43)nc2C1 | 3 | 28* | 4 | -5 | -4
Cc1ccsc1C(=O)N1CCCC(CO)(Cc2ccccc2F)C1 (stereo not given) | -2 | 21* | -5 | -1 | -4
O=C1c2ccc(Cl)cc2S(=O)(=O)c2cccc(C(=O)N3CCC(Cc4ccccc4)CC3)c21 | 2 | 26* | -1 | 2 | -2
Cn1c(SCC(=O)Nc2ccc(F)cc2)nc2c(c1=O)SCC2 | -1 | 24* | 1 | -4 | -2
O=C(NN=C1CCCCCCCCCCC1)c1ccccc1F | -1 | 28* | 2 | -9 | -5
COC(=O)[C@]12C[C@H](CC(=O)NCC3CCCCC3)C(=O)N(CCc3ccc(OC)c(OC)c3)C1=C[C@H](C(C)C)O[C@@H]2C1CC1 | x | x | x | -4 | 1
COc1cccc(/C(O)=C2/C(=O)C(=O)N(CCN(C)C)C2c2ccc(Br)cc2)c1 (stereo not given) | -1 | 20* | 2 | 1 | -1
O=C1C=C(NCc2ccco2)C2(CCCCC2)O1 | -3 | 23* | -8 | -4 | 5
COc1ccc(-c2cc(C(=O)NN=Cc3ccccc3F)[nH]n2)cc1 | x | x | x | -9 | -1
CCCOc1ccc(C(=O)N2CCC(Oc3cccnc3)CC2)cc1 | x | x | x | 1 | -3
CCOc1ccc(C2C(C(=O)c3ccc(C)o3)=C(O)C(=O)N2c2cc(C)on2)cc1OC (stereo not given) | -7 | 21* | -3 | -7 | -3
C[C@H]1CN([C@@H](C)CO)C(=O)CCCn2cc(nn2)CO[C@@H]1CN(C)C(=O)Nc1ccc(N2CCN(C)CC2)cc1 | x | 21* | x | -11 | -4
COc1ccccc1S(=O)(=O)N(C)C[C@H]1Oc2cc(C#CCC3CCCC3)ccc2S(=O)(=O)N([C@H](C)CO)C[C@H]1C | x | -1 | x | 3 | 1
CN1CC(O)([C@H](Cc2ccccc2)NC(=O)OC(C)(C)C)OCC1C(=O)NCc1cccc2ccccc12 (stereo not given in full) | x | x | x | -1 | 1
Nc1nonc1-c1nc2ccccc2n1CC(=O)O | -2 | -6 | -5 | -7 | -6
CC(=O)N1N=C(c2c(-c3ccccc3)c3cc(Br)ccc3[nH]c2=O)CC1c1ccco1 (stereo not given) | 1 | 24* | -3 | -18 | -7
COC(=O)/C=C/c1ccccc1S(=O)(=O)N(Cc1ccccc1)Cc1ccco1 | 0 | 17* | -9 | 1 | 1
C[C@H](NC(=O)c1nc[nH]c1C(=O)NCCCCCNC(=O)OC(C)(C)C)c1ccccc1 | -7 | 28* | -12 | 8 | 5
S=c1[nH]nc(-c2ccco2)n1-c1ccccc1Cl | -1 | -6 | 42* | 2 | -5
CC1CCN(CCCNS(=O)(=O)c2cc3c(cc2Br)CCN3C(=O)C2CC2)CC1 | x | x | x | -1 | -1
SMILES | APOBEC3A inh | NRP1-CendR mod | APOBEC3G inh | ADAM10 inh | ADAM17 inh
CCN(CC)C(=O)O[C@H]1CC[C@@]23CCCN2C(=O)CCC[C@H]3[C@H]1C | x | x | x | -2 | -3
CC(=O)C1=C(C)N(Cc2ccc(Br)cc2)C(=S)NC1c1ccc(F)cc1 (stereo not given) | x | x | x | 7 | 6
COc1ccccc1CCn1cnc(-c2cccc(F)c2)c1C(C)C | x | x | x | 2 | 0
C(#Cc1ccccc1)Cn1nnc2ccccc21 | -2 | 5 | -2 | -15 | -11
CC(=O)N1CCc2cc(S(=O)(=O)NCCC(=O)NCc3ccc(Cl)cc3)ccc21 | x | x | x | 1 | 0
CS(=O)(=O)c1ccc(Nc2nc(C(N)Cc3ccc(Cl)cc3)cs2)cc1 (stereo not given) | x | 33* | x | -34 | -15
O=C1CN(c2ccccc2)C(=S)N1C(=O)c1ccccc1 | -7 | -14 | 0 | -3 | -6
COC(=O)[C@]12C[C@H](CC(=O)NCc3cccc4ccccc34)C(=O)N(Cc3ccc(Cl)cc3Cl)C1=C[C@H](C1CCCC1)O[C@@H]2C | x | x | x | -2 | -8
Cc1cccc(N2CCN(C(=O)c3ccnn3C)CC2)c1C | -4 | 25* | -4 | 4 | -1
COCc1nnc(NC(=O)c2c(-c3c(Cl)cccc3Cl)noc2C)s1 | 1 | 20* | -2 | -2 | -2
COc1ccc(CNS(=O)(=O)CC2NCc3cc(OC)ccc32)cc1 (stereo not given) | x | x | x | -36 | -12
COc1ccccc1NS(=O)(=O)c1cccc(NC(=O)NCCCl)c1 | -7 | -8 | 2 | -1 | -5
COC(=O)c1cc2c(c3c4cc(OC)ccc4n(S(C)(=O)=O)c13)C(=O)N(C)C2 | x | x | x | -26 | -12
Cc1cc(C(=O)N/N=C/C=C/c2ccc3c(c2)OCO3)n[nH]1 | 1 | 27* | -8 | -128 | -44
Cc1ccccc1NC1=C/C(=N\S(=O)(=O)c2ccc(C(=O)O)cc2)c2ccccc2C1=O | 1 | 24* | -5 | -6 | 0
C=CS(=O)(=O)N[C@@H](CSSC[C@H](NS(=O)(=O)C=C)C(=O)OC)C(=O)OC | x | x | x | -1 | -1
COC(=O)Cc1nnn2c1[C@@H](C)[C@@H](c1ccccc1Br)OC[C@@H]2c1ccccc1 | x | x | x | -1 | -2
C[C@@H]1C=CCCO[C@]12C(=O)N(CC1CC1)c1ccccc12 | x | x | x | -10 | -2
O=C(NCCC1=CCCCC1)c1ccc(=O)oc1 | -1 | 51* | -7 | -9 | 4
COC(=O)CCCC1=CC2=CC(=O)C(C)(OC(=O)c3cccs3)C(=O)C2=CN1Cc1ccccc1 (stereo not given) | 0 | 5 | -3 | -12 | -5
O=[N+]([O-])c1cc(-c2csc(NCCc3nc4cc(C(F)(F)F)ccc4n3CCCO)n2)ccc1Cl | -1 | 28* | -2 | 5 | 6
O=C1C=C(NCc2ccccc2)C2(CCCCC2)O1 | -1 | -9 | -2 | -11 | -1
COC(=O)c1cc2c(c3c4cc(F)ccc4n(S(=O)(=O)c4cccc(C)c4)c13)C(=O)N(Cc1ccccc1OC)C2 | x | x | x | -7 | 2
O=C(CN1CCN(Cc2ccc3c(c2)OCO3)CC1)N1CCc2[nH]c3ccc(F)cc3c2C1 | -11 | 34* | -7 | 3 | -2
C[C@@]12C(=O)N(CC3CCCO3)CC(=O)N1[C@@H]1c3ccccc3OC[C@@H]1[C@@H]2c1ccccc1 (stereo not given in full) | x | 4 | x | -13 | -7

Compound activity deposited in PubChem BioAssay by several laboratories.
